LYPLA1 counter = LYPLA1 (human) inhibition in PME1 counter-screen | 0.16% of 320,000 active | O75608 | inhibition, % at 5.9 µM | recombinant LYPLA1, FP-Rh probe fluorescence polarization;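 active = inhibition above the mean of all tested compounds plus 3 SD, set per campaign, cut at about 14% in these data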;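 note: inhibitors block serine hydrolase probe labeling of LYPLA1 so polarization falls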
PP5 primary = PP5 (human) phosphatase inhibition; P53041; purified PP5c, OMFP substrate fluorescence; inhibition, % at 6.7 µM; 0.18% of 320,000 active; AID 1987;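 active = inhibition above the campaign's mean inhibition across all tested compounds plus 3 SD, cut at about 9.5% in these data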
PP1 inh = counter-screen for PP5 inhibitors: inhibitors of human PP1-alpha; purified PP1alpha, OMFP fluorescence; inhibition, % at 6.7 µM; 0.9% of 320,000 active; AID 2235;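 active = inhibition above the mean inhibition of all tested compounds plus 3 SD, computed separately for each screening campaign, cut at about 15% in these data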
PME-1 primary = PME-1 (human) inhibition | Q9Y570 | recombinant PME-1, FP-Rh probe fluorescence polarization | inhibition, % at 5.9 µM | 0.53% of 320,000 active | AID 2130;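 active = inhibition above the campaign mean of all compounds plus 3 SD, cut at about 26% in these data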;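 note: competitive labeling of PME-1 active site by serine hydrolase directed probe; inhibitors block probe labeling so polarization falls and inhibition rises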
Target sequence (Q9Y570 whole entry, looked up): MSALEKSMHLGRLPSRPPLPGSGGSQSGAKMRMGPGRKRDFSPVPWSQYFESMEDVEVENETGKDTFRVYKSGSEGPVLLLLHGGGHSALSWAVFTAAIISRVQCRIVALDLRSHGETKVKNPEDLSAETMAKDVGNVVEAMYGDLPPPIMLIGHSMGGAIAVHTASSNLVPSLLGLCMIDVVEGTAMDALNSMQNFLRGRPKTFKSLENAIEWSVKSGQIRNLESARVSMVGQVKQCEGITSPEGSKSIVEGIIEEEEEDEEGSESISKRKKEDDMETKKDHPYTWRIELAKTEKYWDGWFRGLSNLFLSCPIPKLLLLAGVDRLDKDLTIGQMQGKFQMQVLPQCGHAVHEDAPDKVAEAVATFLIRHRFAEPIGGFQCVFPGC
Fam108B inh = counter-screen for RBBP9 inhibitors: inhibitors of mouse Fam108B; recombinant Fam108B, FP-Rh probe fluorescence polarization; inhibition, % at 9.51 µM; 0.33% of 300,000 active;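 active = inhibition above the screen mean inhibition plus 3 SD, computed separately per campaign, cut at about 18% in these data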;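 note: inhibitors lower polarization as less probe binds the enzyme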
LYPLA2 inh = counter-screen for PME1 inhibitors: inhibitors of human LYPLA2; O95372; recombinant LYPLA2, FP-Rh probe fluorescence polarization; inhibition, % at 5.9 µM; 0.38% of 320,000 active;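 active = inhibition above the screen-wide mean plus 3 SD, limit set per campaign, cut at about 26% in these data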
PP1 confirm = confirmation of human PP1 phosphatase inhibitors; shares compounds with PP1 inh; 52% of 1,900 active; inhibition, % at 6.7 µM; purified PP1alpha, OMFP substrate fluorescence;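 active = mean PP1 inhibition above a set limit taken from the earlier primary screen, cut at about 15% in these data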
PP5 inh counter = PP5 phosphatase inhibition, counter-screen for PP1 inhibitors; shares compounds with PP1 inh; purified PP5c, OMFP fluorescence; inhibition, % at 6.7 µM; 4% of 1,900 active; AID 2360;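 active = mean PP5 inhibition over triplicate wells above about 9.5% taken from the earlier PP1 screen, limit read from the data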
Each line names hits and unclear results; the compound was inactive in the other large screens (follow-up assays come after a bar, where shown). Hits are enriched below; roughly 1.8% of the tested compounds scored in any of these assays.

CCOC(=O)C1CCCN(C2CC(=O)N(c3cccc(C(F)(F)F)c3)C2=O)C1 (stereo unspecified)	none
O=C(CSc1ccccc1)OCC(=O)N1CCN(C(=O)c2ccco2)CC1	none (no result: Fam108B inh)
O=C(/C=C/c1ccccc1Cl)OCC(=O)c1ccc[nH]1	none (no result: Fam108B inh)
Cc1c(CCC(=O)O)c(=O)oc2c(C)c(OCc3cc4c(cc3Cl)OCO4)ccc12	PP1 inh 20 | PP1 confirm inactive | PP5 inh counter inactive
O=C(OCC1OC(n2ncc(=O)[nH]c2=O)C(OC(=O)c2ccccc2)C1OC(=O)c1ccccc1)c1ccccc1 (stereo unspecified)	PP1 inh 24.0 | PP1 confirm 21.9 | PP5 inh counter inactive
O=C(O)c1cc(-c2ccccc2Cl)n(-c2ccccc2)n1	none
OCc1ccnc2oc3ccccc3c12	none
COc1ccc(NC(=O)C2(c3ccc(NC(=O)c4ccc(OC(C)=O)cc4)cc3)CCCC2)cc1	PP1 inh 18 | PP1 confirm 24 | PP5 inh counter inactive
S=c1[nH]nc(-c2cc(-c3ccccc3)n[nH]2)n1/N=C/c1c(Cl)cccc1Cl	PP5 primary 9.6, PP1 inh 18 | PP1 confirm 27 | PP5 inh counter inactive
CS(=O)(=O)NCc1ccccc1Br	none (no result: Fam108B inh)
CCOc1ccc(OCC(O)CNC2CCN(Cc3ccccc3)CC2)cc1 (stereo unspecified)	none
O=C(CCC1CCCC1)N1CCN(C(=O)COc2ccccc2)CC1	none
O=C(O)c1ccc(NC(=O)C2C3CCC(C3)C2C(=O)O)cc1 (stereo unspecified)	none
Cn1c(=O)[nH]c2ncccc21	PP1 inh 28.4 | PP1 confirm inactive | PP5 inh counter inactive
COc1cccc(-n2c(SCC(=O)Nc3ccc4c(c3)CCC4)nc3ccccc3c2=O)c1	PP1 inh 18.9 | PP1 confirm inactive | PP5 inh counter inactive
O=C(Cc1ccc(Cl)cc1)Nc1ccc(-c2cc3ccccc3oc2=O)c(Cl)c1	PP1 inh 23 | PP1 confirm 24 | PP5 inh counter inactive
O=C(Nc1ccc(F)cc1)C1CCCO1 (stereo unspecified)	none
Cc1cc(/C=N/NC(N)=S)c(C)n1-c1ccc(Br)cc1	PP1 inh 24.6 | PP1 confirm 16.4 | PP5 inh counter inactive
COc1ccc2[nH]c3c(C)c4ccncc4c(C)c3c2c1	PP1 inh 35 | PP1 confirm 17 | PP5 inh counter inactive
COc1cccc(S(=O)(=O)NC2CCN(C#N)C2)c1 (stereo unspecified)	none (no result: Fam108B inh)
COC/C=C/C1=CC2=CC(=O)C(C)(OC(=O)c3cnc4ccccc4n3)C(=O)C2=CN1Cc1ccc(OC)cc1 (stereo unspecified)	PP1 inh 18 | PP1 confirm inactive | PP5 inh counter 11
CN(C)C(CNC(=O)c1ccc(NC(=O)CC#N)cc1)c1ccccc1 (stereo unspecified)	none
CC(C)Oc1ccc(S(=O)(=O)N2CCOCC2)cc1NC(=O)C1=COCCO1	none
Cc1nn(C)cc1C(=O)Nc1ccc2c(c1)OCCO2	none
Cc1ccc(OCc2nnc(SCC(=O)N3C(C)CCCC3C)o2)cc1 (stereo unspecified)	none
COC(=O)C(Cc1ccccc1)NC(=O)CCNC(=O)c1ccc(Br)cc1 (stereo unspecified)	none
Cc1cc(/C=N/NC(N)=S)c(C)n1-c1cccc(Cl)c1	PP1 inh 60.1 | PP1 confirm inactive | PP5 inh counter inactive
O=C(COc1ccc(-c2ccccc2)cc1)N/N=C/c1ccccc1Br	PP1 inh 18 | PP1 confirm inactive | PP5 inh counter inactive
O=C(NCCCCc1ccccc1)C12CN(Cc3ccccc3)CC1C(c1cccc([N+](=O)[O-])c1)=NO2 (stereo unspecified)	PP1 inh 23.8 | PP1 confirm inactive | PP5 inh counter inactive

Assay outcomes (PubChem)
